Assay results: PubChem BioAssay (Tox21)
Several values for one entry are separate records, joined by “and”; a condition that tells them apart may be missing. Equal entries are not always repeated. Results filed as inconclusive are left out. Some compounds were tested as several samples or in several runs, with calls that do not always agree. Activity calls are given as the source filed them. Unless noted, calls come from the whole dose curve; as a rule, active = well fitted curve in the direction sought with a large enough effect in the repeat runs; inconclusive = weak or mixed curves; inactive = no such curve, though single readings can be large; an effect the other way counts as inactive or inconclusive.

Columns and labels:
[1] = target: Luciferin 4-monooxygenase (Photinus pyralis) (UniProt P08659); assay: qHTS assay to identify small molecule inhibitors of firefly luciferase (AID 1224835); note: nearly all actives have a fitted effect of over 25% in size; note: potency is the fitted concentration of half-maximal effect
How it was run: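 Quantitative HTS format; KM concentrations of both substrates. Purified P. pyralis FLuc activity quantified from luminescence images.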

[2] = qHTS assay to identify small molecule antagonists of the constitutive androstane receptor (CAR) signaling pathway - cell viability counter screen (AID 1224837); note: nearly all actives have a fitted effect of over 45% in size
How it was run: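 To flag cytotoxic false antagonists, HepG2 hCAR/CYP2B6-2.2kb cells were treated 23 hr with 15-concentration compound series and 50 nM CITCO at 37 C/5% CO2; CellTiter-Fluor fluorescence was the measured end point.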

[3] = target: Nuclear receptor subfamily 1 group I member 3 (Homo sapiens) (UniProt Q14994); assay: qHTS assay to identify small molecule antagonists of the constitutive androstane receptor (CAR) signaling pathway (AID 1224838);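 note: HepG2 cells stably expressing hCAR with CYP2B6 luciferase reporter stimulated by CITCO; nearly all actives have a fitted effect of over 40% in size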
How it was run: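 Human hepatoma HepG2 cells expressing hCAR and a CYP2B6 promoter (2.2 kb) luciferase construct; compound titration (15 points) with 50 nM CITCO final, 24 h at 37 C/5% CO2; luminescence via ONE-Glo after 30 min at room temperature.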

[4] = target: Nuclear receptor subfamily 1 group I member 3 (Homo sapiens) (UniProt Q14994); assay: qHTS assay to identify small molecule agonists of the constitutive androstane receptor (CAR) signaling pathway (AID 1224839); note: nearly all actives have a fitted effect of over 15% in size; note: potency is the fitted concentration of half-maximal effect;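 for activation: HepG2 cells stably carrying human CAR and a CYP2B6 luciferase reporter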
How it was run: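 Stable hCAR/CYP2B6-2.2kb HepG2 line in DMEM with 10% FBS; compounds (15 concentrations) and 0.75 uM PK11195 final, 24 h at 37 C/5% CO2, then ONE-Glo luminescence after 30 min.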

[5] = qHTS assay to identify small molecule antagonists of the estrogen related receptor signaling pathway with the pleiotropic PPARgamma coactivator (PGC) from Tox21 10K library - cell viability counter screen (AID 1224840; active = well fitted cell-killing curve with a large enough effect in the repeat runs, not every such curve was filed as active; note: nearly all actives have a fitted effect of over 40% in size)
How it was run: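 Seeded PGC/ERR cells (2,000/well, 6 h, 37 C/5% CO2) get compound by pin tool; 17.5 h incubation at 37 C; CellTiter-Fluor added, 30 min, fluorescence measured.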

[6] = target: Thyrotropin receptor (Homo sapiens) (UniProt P16473); assay: qHTS assay to identify small molecule agonists of the thyroid stimulating hormone receptor (TSHR) signaling pathway (AID 1224843; calls by dose curve; note: nearly all actives have a fitted effect of over 45% in size)
How it was run: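 Compounds are titrated over 15 concentrations, in triplicate, onto TSHR-HEK293 cells seeded at 800/well. Plates sit 30 min at room temperature before cAMP-d2 and anti-cAMP cryptate are added; signal is read after a further hour.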

[7] = qHTS assay to identify small molecule agonists of the hypoxia (HIF-1) signaling pathway - cell viability counter screen (AID 1224844; calls by dose curve; note: nearly all actives have a fitted effect of over 50% in size)
How it was run: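 HRE-bla ME-180; 0.5% dFBS; cpd 17 h, 37C, 5% CO2; CellTiter-Glo lum., 30 min RT, post-FRET read, same wells.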

[8] = qHTS assay to identify small molecule agonists of H2AX (AID 1224845; active = well fitted activation curve with a large enough effect in the signal ratio in the repeat runs, not every such curve was filed as active; the % refers to the signal ratio)
How it was run: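 Wild-type CHO-K1 cells plated overnight, then exposed 3 hr at 37C to compounds at 15 concentrations (0.76% DMSO). Lysed, then HTRF anti-pH2AX(S139)-cryptate/anti-H2AX-d2 detection after 24 hr at room temperature; emissions 665 and 620 nm.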

[9] = qHTS RealTime-Glo MT Cell Viability Assay in HepG2 cells - 24 hour (AID 1224867); note: nearly all actives have a fitted effect of over 50% in size
How it was run: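 Viability was tracked continuously by NanoLuc luminescence from prosubstrate reduced by living HepG2 cells, at successive time points over 40 h of compound exposure. Cells with reagent were preincubated 5 h at 37 °C before compound addition.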

[10] = qHTS RealTime-Glo MT Cell Viability Assay in HEK293 cells - 32 hour (AID 1224868); note: nearly all actives have a fitted effect of over 50% in size; note: potency is the fitted concentration of half-maximal effect
How it was run: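 Viability tracked continuously by luminescence as live cells reduce a prosubstrate for NanoLuc; HEK293 cells preincubated 5 h, compound-treated at 37 C, and read at 0, 8, 16, 24, 32 and 40 h.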

[11] = A CellTox Green Cytotoxicity Assay to monitor cytotoxicity in HEK293 cells - 0 hour (AID 1224869); note: nearly all actives have a fitted effect of over 50% in size; note: potency is the fitted concentration of half-maximal effect
How it was run: (§1)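 Tox21 screen in HEK293: membrane-impermeant cyanine dye fluoresces on binding dead-cell DNA; compound pinned 5 h post-seeding, plates held at 37 C, signal read repeatedly through 40 h.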

[12] = qHTS RealTime-Glo MT Cell Viability Assay in HepG2 cells - 40 hour (AID 1224870); note: nearly all actives have a fitted effect of over 50% in size
How it was run: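 HepG2 cells mixed with RealTime-Glo MT reagents (NanoLuc plus cell-permeant prosubstrate) were seeded at 600 cells/well, incubated 5 h at 37 C/5% CO2, then pinned with compounds in DMSO; nonlytic luminescence tracked viability during 40 h treatment.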

[13] = A CellTox Green Cytotoxicity Assay to monitor cytotoxicity in HEK293 cells - 40 hour (AID 1224871); note: nearly all actives have a fitted effect of over 45% in size; note: potency is the fitted concentration of half-maximal effect
How it was run: as §1

[14] = qHTS assay to identify small molecule agonists of the hypoxia (HIF-1) signaling pathway (AID 1224846; active = well fitted activation curve with a large enough effect in the signal ratio in the repeat runs, not every such curve was filed as active; the % refers to the signal ratio)
How it was run: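 Reporter induction in HRE-bla ME-180 cells is taken as agonism: cells sit 5 hrs after plating, receive compounds or DMSO only, incubate 17 hrs at 37C under 5% CO2, and are loaded with CCF4-AM for beta-lactamase FRET measurement.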

[15] = qHTS assay to identify small molecule agonists of H2AX - cell viability counter screen (AID 1224847; calls by dose curve; note: top concentration of the series differs between compounds; nearly all actives have a fitted effect of over 30% in size)
How it was run: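 Viability of CHO-K1 (wild type) cells after 3 hr compound exposure was measured by CellTiter-Glo luminescence.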

[16] = qHTS assay to identify small molecule antagonists of the estrogen related receptor signaling pathway with the pleiotropic PPARgamma coactivator (PGC) from Tox21 10K library (AID 1224841; call rule not given here)
How it was run: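 Test chemicals dissolved in DMSO were applied to pre-incubated (6 h) PGC/ERR cells at 2,000 cells/well for an 18 h, 37 C treatment; reporter luminescence was then read using One-Glo.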

[17] = qHTS assay to identify small molecule agonists of the estrogen related receptor signaling pathway with the pleiotropic PPARgamma coactivator (PGC) from Tox21 10K library (AID 1224842); note: nearly all actives have a fitted effect of over 15% in size
How it was run: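 PGC/ERR reporter cells (NTP line) were seeded 2,000 per well, rested 6 h at 37 C/5% CO2, then pin-dosed with compounds in DMSO for 18 h at 37 C; luciferase read by One-Glo luminescence after 30 min at room temperature.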

[18] = qHTS assay to identify small molecule antagonists of the estrogen related receptor (ERR) signaling pathway from Tox21 library (AID 1224848); note: nearly all actives have a fitted effect of over 50% in size
How it was run: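 First, 2,000 ERR cells per well were plated and held 6 h at 37 C/5% CO2. Next, compounds in DMSO were pinned in and left 18 h at 37 C. Finally, ONE-Glo was added and luminescence read after 30 min at room temperature.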

[19] = qHTS assay to identify small molecule agonists of the estrogen related receptor (ERR) signaling pathway from Tox21 library (AID 1224849; calls by dose curve; note: nearly all actives have a fitted effect of over 15% in size); details: ERR reporter cell line, ONE-Glo luciferase, 18 h
How it was run: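 Tox21 compounds tested for ERR agonism in an NTP reporter cell line: 18 h treatment at 37 C, then ONE-Glo luminescence.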
% is set by controls: 0 for no effect and ±100 for the full control effect.

Sequence of Nuclear receptor subfamily 1 group I member 3 (Homo sapiens) (Q14994 whole entry, looked up): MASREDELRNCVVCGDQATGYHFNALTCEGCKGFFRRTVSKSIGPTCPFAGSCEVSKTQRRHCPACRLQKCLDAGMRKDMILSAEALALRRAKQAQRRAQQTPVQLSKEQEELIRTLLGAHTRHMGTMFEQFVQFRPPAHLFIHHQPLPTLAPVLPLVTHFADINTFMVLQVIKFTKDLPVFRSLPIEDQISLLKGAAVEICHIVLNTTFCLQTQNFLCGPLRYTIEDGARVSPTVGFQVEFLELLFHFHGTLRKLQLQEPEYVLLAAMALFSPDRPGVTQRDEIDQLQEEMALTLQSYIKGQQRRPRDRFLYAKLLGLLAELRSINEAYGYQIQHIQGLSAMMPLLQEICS
Sequence of Thyrotropin receptor (Homo sapiens) (P16473 whole entry, looked up): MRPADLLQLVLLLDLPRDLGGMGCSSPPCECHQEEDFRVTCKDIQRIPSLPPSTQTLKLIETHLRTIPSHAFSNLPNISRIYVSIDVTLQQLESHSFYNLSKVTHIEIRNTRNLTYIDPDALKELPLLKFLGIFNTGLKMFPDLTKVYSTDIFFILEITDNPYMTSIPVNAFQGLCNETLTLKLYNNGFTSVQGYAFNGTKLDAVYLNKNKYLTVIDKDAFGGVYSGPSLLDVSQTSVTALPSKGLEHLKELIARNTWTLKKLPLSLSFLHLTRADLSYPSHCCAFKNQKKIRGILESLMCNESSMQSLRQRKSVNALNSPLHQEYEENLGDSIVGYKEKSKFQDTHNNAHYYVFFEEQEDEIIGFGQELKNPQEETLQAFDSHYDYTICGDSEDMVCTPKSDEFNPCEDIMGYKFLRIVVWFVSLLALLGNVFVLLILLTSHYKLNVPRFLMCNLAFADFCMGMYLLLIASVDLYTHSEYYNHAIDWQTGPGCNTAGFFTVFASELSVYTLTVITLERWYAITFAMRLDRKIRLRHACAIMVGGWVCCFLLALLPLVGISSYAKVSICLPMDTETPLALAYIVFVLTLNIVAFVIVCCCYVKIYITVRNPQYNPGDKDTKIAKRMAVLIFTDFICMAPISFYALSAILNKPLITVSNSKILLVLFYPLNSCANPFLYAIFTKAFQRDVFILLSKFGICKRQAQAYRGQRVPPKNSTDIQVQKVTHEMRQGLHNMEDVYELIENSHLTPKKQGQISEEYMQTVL
Sequence of Luciferin 4-monooxygenase (Photinus pyralis) (P08659 whole entry, looked up): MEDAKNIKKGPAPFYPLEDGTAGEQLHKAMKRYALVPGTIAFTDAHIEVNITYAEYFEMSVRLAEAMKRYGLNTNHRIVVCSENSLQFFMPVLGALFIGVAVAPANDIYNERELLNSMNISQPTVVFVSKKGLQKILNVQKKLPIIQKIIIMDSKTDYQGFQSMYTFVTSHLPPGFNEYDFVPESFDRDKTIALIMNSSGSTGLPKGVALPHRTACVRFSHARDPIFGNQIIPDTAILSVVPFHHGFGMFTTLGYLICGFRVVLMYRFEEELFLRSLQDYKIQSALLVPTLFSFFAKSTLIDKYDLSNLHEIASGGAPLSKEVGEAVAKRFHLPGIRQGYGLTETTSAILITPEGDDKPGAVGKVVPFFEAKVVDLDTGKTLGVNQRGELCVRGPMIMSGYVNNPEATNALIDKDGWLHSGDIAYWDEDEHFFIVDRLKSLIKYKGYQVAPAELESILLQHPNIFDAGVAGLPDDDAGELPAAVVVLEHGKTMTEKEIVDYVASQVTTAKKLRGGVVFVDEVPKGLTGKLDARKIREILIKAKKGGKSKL

COc1ccccc1NC(=O)CC(C)=O
inactive: Potency [1] | Potency [2] | Potency [3] | Potency [4] | Potency [5] | Potency [6] | Potency [7] | Potency [8] | outcome [9] | Potency [10] | Potency [11] | outcome [12] | Potency [13]

CC(=O)OC/C=C(C)/C=C/C=C(C)/C=C/C1=C(C)CCCC1(C)C
inactive: Potency [1] | Potency [2] | Potency [3] | Potency [4] | Potency [5] | Potency [7] | Potency [8] | outcome [14] | Potency [15] | outcome [9] | Potency [10] | Potency [11] | outcome [12] | Potency [13]

O=C(O)CCCCC1CCSS1 (stereo not drawn)
inactive: Potency [1] | Potency [2] | Potency [5] | Potency [16] | Potency [17] | Potency [7] | Potency [8] | Potency [15] | Potency [18] | activity change, positive = activation ([19]; at 42.5 µM (top of the series)) 4.75% | activity change, positive = activation ([19]; at 92.4 µM (top of the series)) -0.498% and 6.05% | outcome [9] | Potency [10] | Potency [11] | outcome [12] | Potency [13]

CC(=O)CCC(C)C
inactive and 38.9 µM (active): Potency [11]
inactive and 24.5 µM (active): Potency [13]
inactive: Potency [1] | Potency [2] | Potency [3] | Potency [4] | Potency [5] | Potency [7] | Potency [8] | outcome [14] | Potency [15] | outcome [9] | Potency [10] | outcome [12]

CCCCCCCCCCCCCC(=O)OC(C)C
inactive and 2.45 µM (active): Potency [10]
inactive: Potency [1] | Potency [2] | Potency [5] | Potency [7] | Potency [8] | outcome [9] | Potency [11] | outcome [12] | Potency [13]

O=C(OCc1ccccc1)c1ccccc1
inactive: Potency [2] | Potency [3] | Potency [5] | Potency [16] | Potency [17] | Potency [6] | Potency [7] | Potency [8] | outcome [14] | Potency [18] | activity change, positive = activation ([19]; at 92.4 µM (top of the series)) 13.6% | outcome [9] | Potency [10] | Potency [11] | outcome [12]
43.8 µM (active) and inactive: Potency [13]
active: Potency [1] 14.2 µM and 11.2 µM and 9.77 µM

COc1ccc(C(=O)c2ccccc2)c(O)c1
inactive and 9.77 µM (active): Potency [10]
inactive: Potency [2] | Potency [3] | Potency [5] | Potency [7] | Potency [8] | outcome [14] | Potency [15] | outcome [9] | Potency [11] | outcome [12] | Potency [13]
active: Potency [1] 31.2 µM and 35.6 µM and 30.9 µM | Potency [4] 47.8 µM and 48.6 µM
